# An excerpt weighted towards active compounds, which were near 7.4% of everything screened.
# YB-1 expr inh: YB-1 expression inhibition | U2OS, qRT-PCR YB-1 vs CDIP delta delta Cp, 16 h; active compounds read high; zero = DMSO, each unit about twofold | delta delta Cp (YB-1 minus CDIP) (concentration not given with the values) | 30,000 compounds, 0.37% hits | AID 434959;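 active means delta delta Cp rounded down to an integer at or above 3, about 3 SD of DMSO wells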;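 further: higher means less YB-1 transcript or more CDIP transcript relative to DMSO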
# MITF inh: blocks MITF activity; inhibition, % (test concentration not listed); 37,000 compounds, 0.28% hits; TRPM1 promoter luciferase, luminescence, 24 h; in the data active means inhibition above about 85%; inconclusive means no clear call, values can overlap the other calls; inactive means below about 68%;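 further: human melanocyte line stably carrying TRPM1 promoter luciferase reporter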
# Shh pathway inh: Sonic Hedgehog pathway inhibition; Shh-LIGHT2 Gli-luciferase reporter, 30 h; inhibition, % (no concentration beside the values); AID 2313; 22,000 compounds, 2.1% hits;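 active means mean inhibition across valid replicates above about 65%, limit read from the data; inconclusive means mean under the limit, yet half or more replicates past it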;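 further: pathway switched on by Shh-conditioned medium diluted 1 in 25 in low serum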
# NOMO-1 viab: STK33 inhibitor candidate reducing NOMO-1 cell viability | NOMO-1 AML viability, CellTiter-Glo luminescence, 72 h | inhibition, % (no concentration beside the values) | 37,000 compounds, 7.5% hits; in the data active means inhibition above about 80%; inconclusive means no clear call, values can overlap the other calls
# PD-1 reverse act: activators reversing PD-1 mediated T-cell inhibition; activation, % (test concentration not listed); 29,000 tested, under 10 active; primary human CD4 T cells, PD-L1 beads, CellTiter-Glo 96 h; call rule not given here;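 further: 0% = median vehicle wells and 100% = positive control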
# * marks the source's active call; other numbers are inactive results; ? = inconclusive; / = not tested or not shown.
SMILES,YB-1 expr inh,MITF inh,Shh pathway inh,NOMO-1 viab,PD-1 reverse act
COc1cc(CO)cc(Cl)c1OCC(=O)Nc1ccccc1F,/,-20.5,/,4.5,/
O=C(Cn1cnc2sc(-c3ccccc3)cc2c1=O)NCc1ccco1,/,-8.0,/,115.7*,/
Cc1noc(C)c1S(=O)(=O)Nc1ccc2c(c1)C(=O)N([C@@H](C)CO)C[C@@H](C)[C@@H](CN(C)S(=O)(=O)c1cccs1)O2,0.379,1.6,10.9,-3.9,-1.3
COc1ccc(C[C@H](N)C(=O)N[C@H]2[C@@H](O)[C@H](n3cnc4c(N(C)C)ncnc43)O[C@@H]2CO)cc1,-0.228,102.2*,85.3*,120.4*,/
O=C(Nc1ncnc2sc3c(c12)CCCCC3)c1ccc(F)cc1,-0.186,0.8,/,108.9*,-3.2
C=C(CO)C(=O)O[C@H]1C[C@@]23O[C@@H]2CC/C(=C/[C@H]2OC(=O)C(=C)[C@H]12)CO[C@@H]3O,-0.316,-11.4,-27.7,103.5*,-1.2
C[C@@H]1CN([C@H](C)CO)C(=O)c2cccc(NC(=O)c3nc4ccccc4s3)c2O[C@@H]1CN(C)S(C)(=O)=O,0.124,-4.7,18.7,9.8,/
C[C@H]1CN([C@@H](C)CO)C(=O)c2cccc(NC(=O)Nc3ccc4c(c3)OCO4)c2O[C@@H]1CN(C)Cc1ccc2c(c1)OCO2,0.0203,-17.4,-31.7,6.0,/
Cc1noc(C)c1NC(=O)Nc1ccc2c(c1)C(=O)N([C@@H](C)CO)C[C@H](C)[C@H](CN(C)Cc1ccc(Oc3ccccc3)cc1)O2,-0.632,-1.2,/,23.9,-1.0
C[C@@H]1CN([C@@H](C)CO)C(=O)c2cccc(NC(=O)Nc3ccccc3)c2O[C@H]1CN(C)CC1CCCCC1,-0.259,29.6,-2.5,93.1*,/
Cc1ccc(S(=O)(=O)Nc2ccc3c(c2)C(=O)N([C@@H](C)CO)C[C@H](C)[C@@H](CN(C)Cc2ccc(Oc4ccccc4)cc2)O3)cc1,0.133,10.3,22.3,106.4*,-2.3
CCCC[C@@H](C)/C=C(C)/C=C(\C)C(=O)NC1=C[C@@](O)(/C=C/C=C/C=C/C(=O)NC2C(=O)CCC2=O)[C@@H]2O[C@@H]2C1=O,0.401,-12.3,50.7,141.8*,-57.1
Cc1ccc(S(=O)(=O)N(C)C[C@@H]2Oc3c(NC(=O)Nc4ccc(F)cc4)cccc3C(=O)N([C@@H](C)CO)C[C@@H]2C)cc1,0.0743,30.0,107.8*,57.4,-2.8
C=CC(C)(C)[C@@]12C[C@H]3C(=O)N[C@H]([C@@H](C)CC)C(=O)N3[C@@H]1Nc1ccccc12,-0.222,-21.3,-50.7,38.1,1.4
C[C@@H]1CN([C@@H](C)CO)C(=O)c2cccc(NC(=O)c3nc4ccccc4s3)c2O[C@@H]1CN(C)Cc1ccc(C(=O)O)cc1,0.0816,12.4,-12.8,14.9,-0.3
COc1cccc(-c2cc(NCc3ccc4c(c3)OCO4)nc(N)n2)c1,0.0155,-0.8,?,94.6*,-24.5
COc1ccc(CN(C)C[C@H]2Oc3c(NC(=O)C4CCCCC4)cccc3C(=O)N([C@H](C)CO)C[C@H]2C)cc1,-0.108,-4.1,-3.8,20.3,-0.3
CC(C)NC(=O)Nc1ccc2c(c1)C(=O)N([C@@H](C)CO)C[C@@H](C)[C@@H](CN(C)S(=O)(=O)c1cccs1)O2,-0.125,4.0,-8.4,5.2,0.8
Cc1ccc(S(=O)(=O)N(C)C[C@@H]2Oc3c(NC(=O)Nc4ccc(F)cc4)cccc3C(=O)N([C@H](C)CO)C[C@@H]2C)cc1,-0.172,54.6,116.6*,82.2*,/
O=C1c2c(O)cc(O)cc2O[C@@H](c2ccc(O)cc2)[C@H]1[C@@H]1C(=O)c2c(O)cc(O)cc2O[C@H]1c1ccc(O)cc1,-0.592,-5.4,72.1*,58.1,-17.9
Cc1cc(C(=O)CSc2nnc3ccccn23)c(C)n1Cc1ccccc1,/,66.7,/,17.3,/
Cc1cc(C(=O)Nc2cccc3c2O[C@@H](CN(C)C(=O)Nc2ccccc2)[C@@H](C)CN([C@@H](C)CO)C3=O)n(C)n1,0.00805,-25.6,-42.7,12.9,/
Cc1sc(NC(=O)c2ccccc2)c(C(=O)N2CCCCC2)c1C,-0.499,9.7,-11.6,19.2,-1.2
C[C@H](CO)N1C[C@H](C)[C@@H](CN(C)Cc2ccc(Oc3ccccc3)cc2)Oc2c(NC(=O)c3cnccn3)cccc2C1=O,-0.606,1.1,53.3,105.6*,-6.5
C[C@@H]1CN([C@@H](C)CO)C(=O)c2cc(NC(=O)Nc3ccc(C(F)(F)F)cc3)ccc2O[C@@H]1CN(C)Cc1ccc(C(F)(F)F)cc1,-0.316,101.0*,17.9,118.0*,-7.2
SMILES,YB-1 expr inh,MITF inh,Shh pathway inh,NOMO-1 viab,PD-1 reverse act
CCc1cc(C(c2ccc(Cl)cc2)N2CCN(CCO)CC2)c(NC(=O)c2ccccc2)s1 (centres undefined),-0.176,54.6,81.2*,116.8*,-6.2
C[C@H](CO)N1C[C@H](C)[C@@H](CN(C)Cc2ccc(Oc3ccccc3)cc2)Oc2ccc(N(C)C)cc2C1=O,0.139,9.9,6.6,7.1,-1.8
C[C@H]1CN([C@@H](C)CO)C(=O)c2cccc(NC(=O)Nc3ccc(F)cc3)c2O[C@@H]1CN(C)CC1CCCCC1,-0.468,-0.5,34.8,?,-3.6
COC(=O)C1=CO[C@@H](O[C@@H]2O[C@H](CO)[C@@H](O)[C@H](O)[C@H]2O)[C@@H]2[C@@H]3CN4CCc5c([nH]c6ccccc56)[C@]4(C[C@H]12)O3,-0.219,7.5,-9.5,21.1,0.6
Cc1cccc(OCC(=O)Nc2cccc(-c3nnc(-c4ccccc4)o3)c2)c1,/,-89.0,/,27.7,1.0
C[C@H]1CN([C@@H](C)CO)C(=O)c2cccc(NC(=O)C3CCCCC3)c2O[C@H]1CN(C)Cc1ccc(-c2ccccc2)cc1,0.357,-1.4,2.9,86.9*,-0.3
Cc1[nH]c2ccccc2c1C(c1ccccc1)N1CCN(C)CC1 (centres undefined),-0.272,55.8,?,117.0*,-6.9
C[C@H]1CN([C@@H](C)CO)C(=O)c2cccc(NC(=O)Nc3ccccc3)c2O[C@@H]1CN(C)CC1CCCCC1,-0.0111,24.1,-8.2,89.9*,-3.2
COc1cccc(C(=O)Nc2cccc(OCC(=O)O)c2)c1,/,3.8,/,14.8,-0.5
O=C(COc1ccc(Cl)cc1)CC(=O)c1ccc(Cl)cc1,-0.32,-5.2,5.8,109.9*,-3.0
CCC(=O)Nc1ccc(Cl)c(NC(=O)COc2ccccc2C)c1,/,-75.1,/,0.6,/
Cc1ccc(S(=O)(=O)N[C@H](Cc2ccccc2)C(=O)CCl)cc1,0.0287,15.7,9.4,98.2*,-9.4
C[C@H](CO)N1C[C@H](C)[C@@H](CN(C)Cc2ccc(C(=O)Nc3ccccc3N)cc2)Oc2c(NC(=O)C3CCOCC3)cccc2C1=O,0.0779,-0.4,/,22.5,1.3
Cc1ccc(S(=O)(=O)NCc2ccccc2)cc1,-0.369,-24.1,/,11.8,-0.6
CC(C)(C)C(=O)Nc1ccc2c(c1)C(=O)C(=O)c1ccccc1-2,/,96.7*,88.0*,98.3*,-57.9

# Screening data deposited in PubChem by Broad Institute.
